Over roughly 33,000 sequences, “E-score (-0.5 to 0.5)” has its median near -0.054; the highest 2% begin near 0.39. Many of the other results were omitted from the sample, so the highest values are more common in it than they were.
molecular target: Ylr278c (UniProt Q05854); test: PBM E-score (8-mer binding enrichment) (E-score (-0.5 to 0.5)); higher = stronger / more preferred TF binding; settings: protein concentration: 200 nM; construct: GST-DNA-binding domain
Summary of the method: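 Each ungapped eight-base word and its reverse complement, pooled, received an E-score from the Universal PBM Analysis Suite. Underlying scans, normalised with masliner, recorded fluorescent anti-GST bound to GST-tagged yeast transcription factors. These were applied at about 100-200 nM to universal all-10-mer Agilent arrays double-stranded by primer extension.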

Sequence of UniProt Q05854 (Q05854 whole entry, the tested form may be a part): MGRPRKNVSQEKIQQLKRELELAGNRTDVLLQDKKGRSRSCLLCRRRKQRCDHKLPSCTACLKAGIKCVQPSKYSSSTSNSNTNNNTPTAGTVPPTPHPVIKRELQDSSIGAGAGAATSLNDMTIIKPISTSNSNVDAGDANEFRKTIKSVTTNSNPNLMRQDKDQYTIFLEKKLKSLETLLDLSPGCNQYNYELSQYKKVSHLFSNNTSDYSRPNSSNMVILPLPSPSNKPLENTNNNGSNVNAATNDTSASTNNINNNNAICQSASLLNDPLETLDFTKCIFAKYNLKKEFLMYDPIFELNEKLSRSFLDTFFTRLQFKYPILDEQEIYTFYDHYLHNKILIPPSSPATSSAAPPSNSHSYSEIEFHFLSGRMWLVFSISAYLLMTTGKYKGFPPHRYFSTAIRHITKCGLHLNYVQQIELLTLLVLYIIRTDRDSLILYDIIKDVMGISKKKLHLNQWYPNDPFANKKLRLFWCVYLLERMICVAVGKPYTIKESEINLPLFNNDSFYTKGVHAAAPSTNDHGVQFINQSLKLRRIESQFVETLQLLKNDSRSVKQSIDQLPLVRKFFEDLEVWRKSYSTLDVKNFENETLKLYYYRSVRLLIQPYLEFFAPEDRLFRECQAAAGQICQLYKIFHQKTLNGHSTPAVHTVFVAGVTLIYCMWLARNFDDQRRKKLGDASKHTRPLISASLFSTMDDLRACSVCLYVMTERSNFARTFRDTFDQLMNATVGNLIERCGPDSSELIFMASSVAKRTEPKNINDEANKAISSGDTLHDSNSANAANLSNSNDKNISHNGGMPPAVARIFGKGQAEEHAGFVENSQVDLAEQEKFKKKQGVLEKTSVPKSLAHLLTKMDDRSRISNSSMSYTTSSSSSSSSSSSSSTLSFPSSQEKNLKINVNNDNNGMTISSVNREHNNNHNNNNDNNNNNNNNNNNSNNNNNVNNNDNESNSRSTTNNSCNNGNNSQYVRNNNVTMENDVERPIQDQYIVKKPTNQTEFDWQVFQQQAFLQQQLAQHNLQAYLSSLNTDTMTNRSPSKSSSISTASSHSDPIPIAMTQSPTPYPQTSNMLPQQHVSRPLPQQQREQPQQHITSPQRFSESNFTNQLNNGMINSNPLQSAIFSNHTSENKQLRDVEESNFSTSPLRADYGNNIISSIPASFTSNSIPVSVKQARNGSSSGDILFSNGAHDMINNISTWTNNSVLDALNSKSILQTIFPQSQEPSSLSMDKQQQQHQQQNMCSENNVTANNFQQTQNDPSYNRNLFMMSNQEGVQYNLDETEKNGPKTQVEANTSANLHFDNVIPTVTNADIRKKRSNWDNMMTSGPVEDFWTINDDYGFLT

Sequence | PBM E-score
CTGGAGCC | 0.0766
CATTGCTA | -0.0953
CCGGAGAC | 0.444
GCCGAAAA | 0.359
ACTACTCG | 0.0653
AGAGTCAC | -0.333
CACTAAAG | -0.169
CGCCGAGA | 0.304
CATCTAAC | -0.0951
CTCGGACC | 0.365
ATCCCGGG | 0.392
CCAGCGCA | 0.0176
CCGGGAAA | 0.354
CGGAGAAG | 0.453
ACTCCCAT | -0.16
ATGAAGCC | 0.0954
CGGAGTCA | 0.457
TCCGAGGA | 0.401
CCCGGCGC | 0.338
AGGAGCCG | -0.0181
ACTGCCCA | -0.151
CGTCCGAG | 0.296

Sequence | PBM E-score
AACGGACT | 0.328
AGAGCGGA | 0.254
CAAGCTGC | -0.103
CCGGAAGA | 0.421
GAAGCCAA | 0.0199
CGCCTCCG | 0.398
GCCCGGAA | 0.423
TACCGGGA | 0.381
AGTCCGGG | 0.44
TGTGGAAA | -0.0101
ACTAGCTC | -0.157
GGAAGTAC | 0.253
GATCCGAC | 0.285
AGAAGGAT | -0.269
ACTCGGAT | 0.251
CATTTTCG | 0.173
ATTCCGAA | 0.456
CACTCCTC | 0.0388
ACGGATAA | 0.293
CGGGGGAA | 0.255
TCCCTGAA | -0.217
CGCTCCGC | 0.317

Sequence | PBM E-score
CACCGGCC | 0.273
ATCCGCCG | 0.401
CCTCCGCC | 0.413
GCGCAGCC | 0.0388
GTCCGTGA | 0.278
GATTCCAA | -0.116
CCACCGAC | 0.0976
CTGCTTTA | 0.0716
ACGGAGAG | 0.336
CATGCTCA | -0.115
ATTTCATC | 0.166
CGGGAGAC | 0.302
CCCCTGAA | -0.144
AATTCCAA | -0.00843
CACGGAAG | 0.228
AGGTCCGA | 0.404
AGTCTTGA | -0.247
CTCAAGTC | -0.225
CAAAGCTA | -0.093
ATAGAGAG | -0.283
CACCTAAG | -0.134
CATCCTTC | -0.0925

Sequence | PBM E-score
GTCCGCCA | 0.293
TGGAGCAA | -0.111
ATACTCCA | -0.0317
AGTCAACC | -0.0996
ATATTCCA | 0.0484
CGGACAAC | 0.389
GGGGGCCA | -0.0264
CCGGTTGA | 0.303
GGGGAATA | 0.141
CCCCGACA | 0.301
TCCGCGAA | 0.343
AAACACCT | -0.135
AACCACTG | -0.136
AATCGGAT | 0.384
CTTCCGGA | 0.451
GGAGTTAC | 0.399
CGACTGAG | -0.181
AGCCGGAC | 0.407
AAACCGGT | 0.204
AATCTCCT | 0.0721
AGGAGTTA | 0.232
ACCAGTCA | -0.036

Sequence | PBM E-score
ACCGCGGG | 0.299
CAACTCTC | -0.0583
CAACTTAG | 0.0176
ACGGCGGC | 0.167
GACTCCGC | 0.426
GTTTCGGA | 0.4
AACTCCGT | 0.486
GTAGCGAC | -0.186
AATCCGTA | 0.195
CGGCGCCG | 0.461
CCCACCAG | -0.212
AGGTGCAC | 0.0215
TCCGGGCA | 0.406
CCATCGGG | 0.259
TCGGAACA | 0.417
ACCCAAGT | -0.215
ACACCGTA | 0.102
ATGAGCCC | -0.138
CATCTTTA | -0.0964
CCGGGAGG | 0.261
GTGTGGTA | -0.165
GTTTCTGA | 0.0572
